# Some structures have more than one record in an assay (separate samples or runs), and their calls can disagree. Activity calls are given as the source filed them. Rule for the calls: active = hit-call score of the fitted dose curve at least 0.9, where 1 is the maximum; inactive = score below 0.9.
# Test: ATG_TA_CIS: Attagene CIS-FACTORIAL HepG2 Assay for human TA Basal Promoter (AID 2282964)
# Conditions: HepG2 Attagene CIS-factorial TA basal promoter reporter; actives raise or lower the signal
# Method in brief: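 Transient MRTU transfection of HepG2 preceded 24 h compound exposure. Reporter mRNA levels were then read by RT-PCR with capillary electrophoresis, and this background-control endpoint was fitted bidirectionally to DMSO.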
SMILES,outcome,AC50
c1ccc2c(c1)CCC2,inactive,
CC(C)(C)c1ccc(O)c(O)c1,inactive,
CN(Cc1cnc2nc(N)nc(N)c2n1)c1ccc(C(=O)N[C@@H](CCC(=O)O)C(=O)O)cc1,inactive,
CCCCCCCCCCCC(=O)NCCCN(C)C,,18.9 µM (active)
O=C1c2ccc(O)c(O)c2C(=O)c2c(O)ccc(O)c21,inactive,
Cc1ccc(C(=O)c2ccccc2)cc1,inactive,
Nc1ccc(O)c(C(=O)O)c1,inactive,
CCCCc1oc2ccccc2c1C(=O)c1cc(I)c(OCCN(CC)CC)c(I)c1,,19.8 µM (active)
O=C(O)C(F)(F)OC(F)(F)C(F)(F)OC(F)(F)C(F)(F)OC(F)(F)C(F)(F)C(F)(F)C(F)(F)F,inactive,
CC[N+](CC)(CC)Cc1ccccc1,inactive,
O=C1Cc2ccccc2N1c1c(Cl)cccc1Cl,inactive,
CN(C)c1ccc(C(=C2C=CC(=[N+](C)C)C=C2)c2ccccc2)cc1,inactive,0.752 µM (active)
CCCCC(CC)C(=O)OCCOCCOCCOCCOC(=O)C(CC)CCCC (stereo not drawn),inactive,
c1cnc2c(c1)ccc1cccnc12,inactive,
CN(C)CCOC(c1ccccc1)c1ccccc1,inactive,
C[C@]12CC[C@@H]3c4ccc(O)cc4CC[C@H]3[C@@H]1CC[C@@H]2OC(=O)CCC1CCCC1,inactive,
Cc1cc(=O)oc2cc(O)ccc12,inactive,
FC(OC(F)(F)C(F)(F)C(F)(F)F)C(F)(F)F (stereo not drawn),inactive,
COCN(COC)c1nc(N(COC)COC)nc(N(COC)COC)n1,inactive,
CC=O,inactive,
CCCCCCCCCCCCCCC,inactive,
Cc1ccccc1C(OCCN(C)C)c1ccccc1 (stereo not drawn),inactive,
